# High-throughput results deposited in PubChem by several laboratories.
# Yp Topo-I inh: Yersinia pestis topoisomerase I inhibitors, primary screen, biochemical, cleavage product accumulation, plate reader, single point. activity, % at 10 µM. Y. pestis Topo-I cleavage product accumulation. 360,000 compounds, 0.064% hits. AID 504884, 2011; in the data active = activity above about 50%, passing the limit was not always enough
# BJeLR viability: MLPCN primary cell-based screen for lethality selective to Ras in HRASV12 cells; AID 1554, 2009; 300,000 compounds, 0.17% hits; BJeLR (HRASV12) viability, CellTiter-Glo ATP luminescence, 48 h; inhibition, % (test concentration not listed); in the data active = inhibition above about 50%
# PrPC surface inh: inhibitors of human cell surface prion protein PrPC, primary screen, cell-based, TR-FRET; Major prion protein (Homo sapiens), P04156; TR-FRET read-out; inhibition, % at 13.8 µM; 370,000 compounds, 0.43% hits; AID 720596, 2013; in the data active = inhibition above about 24%; note: 0% = median of the test wells and 100% = reference compound wells
# CCHF vOTU inh: CCHFV vOTU protease inhibitors, primary screen, biochemical, Pep-AMC substrate, fluorescence; Crimean-Congo hemorrhagic fever virus L polyprotein viral ovarian tumor (vOTU) protease …; inhibition, % at 11.5 µM; 370,000 compounds, 0.55% hits; in the data active = inhibition above about 30%; note: 0% = vehicle wells with enzyme and 100% = no enzyme wells
# PfHsp40 yeast: rescue of yeast from PfHsp40 toxicity, primary screen, S. cerevisiae, ATP luminescence; S. cerevisiae expressing PfHsp40, growth rescue; growth rescue, % at 12.5 µM; 340,000 compounds, 0.68% hits; AID 504582, 2011; in the data active = growth rescue above about 28%, passing the limit was not always enough;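 note: yeast W303a lacking pdr1 and pdr3 grown in galactose medium; growth measured after three days at 30 °C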
# PrP UTR inh: inhibition of PrP 5' UTR reporter expression. cell-based PrP 5' UTR mRNA reporter, plate reader. inhibition, % (test concentration not listed). 340,000 compounds, 0.35% hits. AID 488862, 2010; in the data active = inhibition above about 52%; note: 0 = median of the neutral control wells
# The depositor's hits bear a star; ? = inconclusive; . = no result shown. Shown are actives, neighbours in structure and some others; about 2% of the full set was active somewhere.
SMILES,Yp Topo-I inh,BJeLR viability,PrPC surface inh,CCHF vOTU inh,PfHsp40 yeast,PrP UTR inh
O=C(c1ccncc1)N1CC[C@H]2[C@H](CCCN2Cc2ccccc2)C1,.,.,0,-3,.,.
CC(=NNC(=S)N1CCN(C2CCCCCC2)CC1)c1ccccn1,1,.,13,4,81*,18
O=C(/C=C/c1ccco1)Nc1ccccn1,2,23,-4,-11,-1,-20
Cc1ccc(/C=N/NC(=O)c2cc(-c3ccncc3)nc3ccccc23)o1,10,59*,9,0,-2,0
C[C@@]12C(=O)OC(=O)[C@]1(C)C1CCC2O1,1,.,41*,5,-1,29
CC(=O)c1cnn(-c2ccc(Cl)cc2)c1C,1,-5,-3,2,-2,-8
COc1ccc(S(=O)(=O)NN(C)C)cc1N(C)S(=O)(=O)c1ccc(Cl)cc1,2,11,-3,-15,0,-20
CC(C)(C)c1nnc(N/N=C/c2ccccc2O)n(N)c1=O,2,62*,-1,4,71*,30
CC1Oc2cc3c(-c4c(O)cc(O)c5c(O)c6c(cc45)OC(C)C(C)C6=O)c(O)cc(O)c3c(O)c2C(=O)C1C (stereo not drawn),-52,0,.,.,77*,39
CCOc1ccc(OCC(=O)Nc2cccc(S(=O)(=O)NC3=NCCC3)c2)cc1,1,.,11,9,-1,0
COC(=O)c1cc2c(c3c4cc(OC)ccc4n(S(=O)(=O)c4cccc(C)c4)c13)C(=O)N(Cc1ccc(C(F)(F)F)cc1)C2,.,.,-4,16,.,.
COc1cccc(-c2sc3ccc(OC)cc3c2-c2ccc(OCCN(C)C)cc2)c1,-20,.,-16,16,31*,-6
COc1ccc(N(C(=O)c2ccncc2)S(=O)(=O)c2ccc(F)cc2)cc1,2,8,5,25,436*,-6
CCc1ccc(CNC(=O)Cc2ccc(NC(=O)C3=C(C)OCCS3)cc2)cc1,27,53*,11,14,-1,12
O=C(Nc1nncs1)c1ccc(S(=O)(=O)c2ccccc2)cc1,2,6,6,7,173*,5
Cc1cccnc1Nc1nc(-c2ccccn2)cs1,1,53*,24,8,77*,-28
CCOC(=O)NC[C@@]1(C(=O)OC)CC(=O)N(C)[C@@H]1c1ccccc1,.,.,-4,-4,.,.
Cc1cc[n+](C2=C([O-])c3ccccc3C(=O)/C2=N\S(=O)(=O)c2cccs2)cc1C,-4,4,-8,19,0,9
O=C(CSc1nnc(-c2ccccn2)n1-c1ccccc1)Nc1cccc2ccccc12,.,.,-1,2,.,.
CC(=O)OC12CCCN(C1)/C(=C/c1cccc(Cl)c1)C2 (stereo not drawn),.,.,-7,-1,.,.
COc1ccc(CCC(=O)Nc2c(-c3ccc(N(C)C)cc3)[nH][nH]c2=O)cc1,.,.,6,109*,.,.
O=C(NNC(=O)c1cc2ccccc2cc1O)Nc1ccc(Br)cc1,-18,-6,-1,-18,36*,-18
CC[n+]1c(/C=C/N(C)c2ccccc2)n(-c2ccccc2)c2ccc(-c3nc4ccccc4s3)cc21,10,91*,.,.,?,15
O=C(c1ccc2c3n(nc2c1)-c1ccccc1CO3)N1CCOCC1,4,57*,.,.,-4,-72
CC(=O)c1ccc(NC(=O)c2ccccc2Sc2ncnc3sc(C)c(C)c23)cc1,40,-3,7,5,2,-43
SMILES,Yp Topo-I inh,BJeLR viability,PrPC surface inh,CCHF vOTU inh,PfHsp40 yeast,PrP UTR inh
O=C(NC(=S)Nc1cc([N+](=O)[O-])ccc1O)c1cccnc1,2,2,-13,-3,-2,55*
CCOC(=O)N1CCN(C(=O)c2ccc3c(=O)n(Cc4ccccc4OC)c(=S)[nH]c3c2)CC1,2,-14,-5,-2,29*,-3
CCCCCCC12C(=Cc3cc(C)ccc31)c1ccccc1C(CC(=O)NCc1ccccc1)N2C(=O)OC (stereo not drawn),.,.,-1,26,.,.
Cc1c(Cc2ccccc2)c(NCCN(C)C)n2c(nc3ccccc32)c1C#N,-6,22,-9,-1,171*,-4
CC1CCC(C(C)C)C(OC(=O)Cn2c(COc3ccccc3)[n+](C)c3ccccc32)C1 (stereo not drawn),10,29,-4,29,1,-13
Cc1ccccc1N(C)C(=O)Cn1nnc(-c2ccccc2F)n1,.,.,8,13,.,.
O=C(O)c1ccc2c(c1)C1C=CCC1C(c1cc3c(cc1Br)OCO3)N2 (stereo not drawn),0,4,1,8,65*,-21
COc1ccccc1N(CC(=O)NCCSc1ccccc1)S(=O)(=O)c1ccccc1,57*,7,1,4,0,-28
O=C1c2ccccc2C(=O)c2c1cccc2-n1nnc2ccccc21,-6,2,-14,-7,0,-4
CC1CCN(C(=O)COc2cccc3c2CCN(Cc2ccccc2)C3=O)CC1,31,.,18,10,0,0
CCCC(=O)N1N=C(c2ccccc2)CC1c1cn(C)c2ccccc12 (stereo not drawn),56*,-11,5,3,0,-23
CC(/C=N/n1c(COc2ccccc2)n[nH]c1=S)=C\c1ccccc1,5,-2,-1,9,67*,-9
CCOc1ccccc1NC(=O)CC1Nc2cc(C)c(C)cc2NC1=O (stereo not drawn),10,-2,4,3,49*,-15
CN1OC[C@@H]2CN[C@H](c3ccc(N4CCCCC4)cc3)C[C@@H]21,.,.,-3,0,.,.
CC[C@@]1(O)C(=O)OCc2c1cc1n(c2=O)Cc2cc3c(CN(C)C)c(O)ccc3nc2-1,0,85*,-2,-20,1,44
O=C(/C=C/c1cccs1)NC(=S)NNC(=O)c1ccccc1O,-5,-10,-6,5,.,-19
O=C(CCSc1nnc(-c2ccncc2)o1)Nc1ccc(Cl)cc1,1,-2,13,6,197*,-13
Clc1ccc(-c2cccs2)nn1,-5,-20,0,16,0,-3
CCOc1ccc2c(c1)C(C)=CC(C)(C)N2S(=O)(=O)c1ccc(F)cc1,8,0,5,0,0,14
COC(=O)[C@]12C[C@H](CC(=O)N3CCSCC3)C(=O)N(Cc3ccco3)C1=C[C@H](C(C)C)O[C@@H]2C1CC1,.,.,3,3,.,.
O=C1CC(c2cccnc2)=NN1c1ccccc1,-12,-1,-1,6,91*,-17
CCC1Sc2ccc(S(=O)(=O)CCC(=O)Nc3ccc(NC(C)=O)cc3)cc2NC1=O (stereo not drawn),0,12,-2,-7,0,-18
COc1ccc(CCNC(=O)CSCc2ccc(Cl)cc2)cc1OC,9,7,9,-9,2,-111
O=Nc1c2cc(-c3ccccc3)[nH]nc-2c2ccccc12,-3,69*,-17,8,0,0
